# Reference: PubChem BioAssay AID652010 (The Scripps Research Institute Molecular Screening Center, 2013)
# The whole screen tested about 370,000 compounds, of which about 4,100 (1.1%) were called active.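 The calls were made as follows: active = inhibition above the mean over all tested compounds plus 3 SD (cut at about 3.6% in these data); inactive = the rest.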 For the sample, actives were picked, then their nearest neighbours and some compounds at random.
# Assay: DAX1 (NR0B1) inhibitors on StAR promoter, primary screen, cell-based, luminescence, SF-1 (NR5A1), full-length DAX-1 (AID 652010);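 also: 0% = DAX-1 cells with DMSO and 100% = cells lacking DAX-1 with DMSO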
# Settings: HEK293T StAR-luciferase reporter, SF-1/DAX-1 repression relief; at 6.8 µM; stronger effect = higher value
row,SMILES,inhibition
1,COC(=O)[C@]12C[C@H](CC(=O)NCc3ccccc3)C(=O)N(Cc3ccccc3)C1=C[C@H](COCc1ccccc1)O[C@@H]2C,-0.43% (inactive)
2,CCOC(=O)C1CSCCS(=O)(=O)N1Cc1ccc(Cl)cc1 (stereo not drawn),-1.28% (inactive)
3,CCC(CO)Nc1cccc2c1S(=O)(=O)N(Cc1cn(Cc3ccccc3C(F)(F)F)nn1)Cc1ccccc1O2 (stereo not drawn),0.53% (inactive)
4,O=C(Nc1ccc(F)cc1)c1cc2c(s1)CCCC2,2.02% (inactive)
5,O=C(COC(=O)c1cc(=O)[nH]c2ccccc12)NCc1cccc(Cl)c1,-1.15% (inactive)
6,COc1cc(/C=C/C(=O)OCC(=O)NCCCc2ccccc2)ccc1O,-0.2% (inactive)
7,COc1ccc(C(=O)OCCN2CCN(C3CN(Cc4cn(Cc5ccccc5F)nn4)S(=O)(=O)C3)CC2)cc1OC (stereo not drawn),-2.65% (inactive)
8,O=C(NCc1ccc(Cl)cc1)C1CCCN(c2nc3ccccc3o2)C1 (stereo not drawn),0.95% (inactive)
9,COc1ccc(C(=O)C2CCCN(C(=O)c3cc(C)on3)C2)cc1F (stereo not drawn),-0.49% (inactive)
10,COc1ccc(NCc2nnc(SCc3ccccc3)n2-c2ccc(OC)cc2)cc1,0.16% (inactive)
11,CC(=O)N1CCc2cc(S(=O)(=O)NCCC(=O)N3CCCC3)ccc21,-1.5% (inactive)
12,NS(=O)(=O)c1cc(C(=O)NCCOc2ccccc2)c(Cl)cc1Cl,0.12% (inactive)
13,O=c1c2c(nc3cc(-c4cccc(Cl)c4)[nH]n13)CCCC2,13.9% (active)
14,CC1CCN(C(=S)c2ccc(-c3ccc(Cl)cc3Cl)o2)CC1,0.67% (inactive)
15,COC(=O)C1CN(CCc2ccccc2)CCS(=O)(=O)N1Cc1cccc(Cl)c1 (stereo not drawn),-1.7% (inactive)
16,COc1ccc(/C=C/C(=O)OCC(=O)NC2CCCCCC2)cc1OC,2.29% (inactive)
17,O=C(OC12CCCN(C1)/C(=C/c1cccnc1)C2)C1CCCC1 (stereo not drawn),-1.73% (inactive)
18,C=CCN1[C@H](CC(C)C)COc2cccc(N3CCCC3)c2S1(=O)=O,-1.88% (inactive)
19,COC(=O)c1cccc(Cn2ccc3ccc(-c4ccc5ccn(C(=O)C6CCCCC6)c5c4)cc32)c1,0.41% (inactive)
20,CCn1c(SCC(C)=O)nc2sc3c(c2c1=O)CCCC3,-0.04% (inactive)
21,O=C(c1ccccc1)c1ccc(-c2ccccc2C(=O)NC2CCCCN(Cc3ccc(Cl)cc3)C2=O)cc1 (stereo not drawn),-0.77% (inactive)
22,NC(=O)CSc1nnc(NC(=O)c2ccc3ccccc3c2)s1,6.15% (active)
23,Cc1ccc(-c2nc(-c3cccnc3)sc2CC(=O)Nc2ccc(C)c(Cl)c2)cc1,-0.1% (inactive)
24,C[C@@H]1ON(C)[C@H]2C[C@H]3c4[nH]c5cccc(-c6ccc7c(c6)OCO7)c5c4CCN3C[C@@H]12,0.45% (inactive)

row,SMILES,inhibition
1,O=c1c(-c2ccccc2)coc2cc(O)ccc12,3.75% (active)
2,COc1ccc(N2CC(C(=O)NCCN3C(=O)S/C(=C\c4cccnc4)C3=O)CC2=O)c(OC)c1 (stereo not drawn),4.36% (active)
3,O=C(OC12CCCN(C1)/C(=C/c1ccccc1)C2)c1ccco1 (stereo not drawn),0.04% (inactive)
4,COc1ccnc(C(=O)N2CCC(Oc3cccnc3)CC2)c1,-0.42% (inactive)
5,O=C(CSc1nnc(-c2cccc(Cl)c2)n1Cc1ccco1)Nc1ccc(OCc2ccccc2)cc1,-2.28% (inactive)
6,COc1ccc(C(=O)Nc2ccc(-n3nncc3C(C)(C)C)cc2)cc1,-0.32% (inactive)
7,CN(C)C(=O)CSc1n[nH]c(-c2ccco2)n1,-0.67% (inactive)
8,COc1cc(CO)ccc1OCC(=O)Nc1cccc2ccccc12,-3.43% (inactive)
9,Cc1csc(NC(=O)Nc2ccccc2[N+](=O)[O-])n1,4.06% (active)
10,COc1ccc(-c2onc(C)c2-c2ccc3c(c2)OCCO3)c(O)c1,-0.75% (inactive)
11,COc1ccc(CN2C(=O)N3Cc4cc(OC)ccc4C3CS2(=O)=O)cc1 (stereo not drawn),-0.73% (inactive)
12,CCOC(=O)[C@]12CCCC=C1N(CCCOC)C(=O)[C@@H]2CC(=O)N1CCOCC1,-0.49% (inactive)
13,Cc1cccc(C(=O)N2CCN(S(=O)(=O)N3CCCCC3)CC2)c1,1.49% (inactive)
14,Cc1ccc(C(=O)Nc2nc(N)n(-c3ccccc3)n2)cc1,0.57% (inactive)
15,COc1ccc(C=C(C#N)C#N)c(CSc2ccccn2)c1,-0.31% (inactive)
16,O=C(CCc1ccccc1)Nc1ccc(NC(=O)C2CCCCC2)nc1,-0.14% (inactive)
17,CC(C)(O)C#Cc1ccc(CNC[C@H]2O[C@@H](n3cnc4c(=O)[nH]c(N)nc43)[C@H](O)[C@@H]2O)s1,5.95% (active)
18,CSCCC(NC(=O)c1ccco1)C(=O)NCCc1ccc(F)cc1 (stereo not drawn),0.47% (inactive)
19,O=C(COC(=O)/C=C/c1ccc2c(c1)OCO2)NC1CCS(=O)(=O)C1 (stereo not drawn),0.14% (inactive)
20,C=C(C)C#CC(Cc1ccccc1)NCC1CC1 (stereo not drawn),-0.89% (inactive)
21,Cc1ccc(NC(=O)c2csc3c2CCCC3)cc1,4.28% (active)
22,CC(CCN1CCC(C(O)(c2ccccc2)c2ccccc2)CC1)Oc1ccc([N+](=O)[O-])cc1Cl (stereo not drawn),-0.6% (inactive)
23,O=C(O)C1CCCN1S(=O)(=O)c1ccc(Br)cc1 (stereo not drawn),0.15% (inactive)
24,CCOc1ccc(S(=O)(=O)Nc2cccc(C(=O)NCC3(N4CCCCC4)CCCCC3)c2)cc1,6.71% (active)

row,SMILES,inhibition
1,Cc1c(NC(=O)Nc2cccc([N+](=O)[O-])c2)c(=O)n(-c2ccccc2)n1C,-3.53% (inactive)
2,CCOc1ccccc1C(=O)N1CCC[C@@H]1C(=O)N1CCC[C@H]1C(=O)NCc1ccccc1,0.55% (inactive)
3,COc1ccccc1-c1cc(C(=O)N2CCCCC2)no1,9.11% (active)
4,CCC(=O)Nc1ccc(C(=O)Nc2cc(C)on2)cc1,-0.34% (inactive)
5,COc1ccc(C(C#N)=C2C=CC(=NO)c3ccccc32)cc1,4.3% (active)
6,COCC(=O)N[C@@H]1C[C@@H]2O[C@@H](CO)CC[C@@H]2O[C@@H]1CCc1ccc(-c2ccccc2)cc1,-0.14% (inactive)
7,COc1cc(OC)cc(-c2cc3ccc(F)cc3cn2)c1,1.37% (inactive)
8,COc1ccc(CNC(=O)COc2ccccc2C(=O)c2cnn(-c3ccccc3)c2)cc1OC,4% (active)
9,CSCCC(NC(=O)c1ccco1)C(=O)Nc1cc(C)ccn1 (stereo not drawn),11% (active)
10,CC(=O)c1ccc(S(=O)(=O)NCC2CCN(C(=O)C(=O)c3cccs3)CC2)cc1,-0.63% (inactive)
11,CCOc1ccccc1-c1cc(C(=O)N/N=C(\C)c2cccnc2)c2ccccc2n1,1.24% (inactive)
12,Cc1ccsc1C(=O)OCC(=O)NCCc1ccccc1,3.66% (active)
13,COc1cccc(Cn2cc(COC(=O)Nc3ccc(F)cc3)nn2)c1,-0.2% (inactive)
14,O=C(CSc1nnc(-c2ccccn2)n1-c1ccc(Cl)cc1)Nc1ccccc1-c1ccccc1,-0.72% (inactive)
15,C=CCn1c(SCC(=O)/C(C#N)=C(\C)N)nc2sc(C)c(C)c2c1=O,-0.39% (inactive)
16,CC(=O)Nc1nc2ncccn2c1-c1ccc(C(F)(F)F)cc1,-0.41% (inactive)
17,CCN(CC)C(=O)CC[C@H]1CC[C@]2(CCCN(Cc3ccc(Cl)cc3)C2)O1,-0.32% (inactive)
18,Cc1ccc(NC(=O)Cc2cccc(F)c2)c(S(=O)(=O)N2CCOCC2)c1,-1.09% (inactive)
19,O=C(NCCc1ccc(F)cc1)c1ccc(S(=O)(=O)N2CCCCC2)cc1,-1.79% (inactive)
20,COc1ccc(C(C)(O)c2nc(-c3cc(F)cc(F)c3)cs2)cc1 (stereo not drawn),-0.31% (inactive)
21,C#CCCN([C@H](C(=O)OC)C(C)C)S(=O)(=O)c1ccc(F)cc1Br,-0.77% (inactive)
22,CC(C)(CNC(=O)c1ccc(Cl)c(S(=O)(=O)N2CCc3ccccc3C2)c1)N1CCOCC1,-2.85% (inactive)
23,O=C(c1ccncc1)N1CC[C@H]2[C@H](CCCN2Cc2ccc(F)cc2)C1,-0.35% (inactive)
24,NS(=O)(=O)c1ccc2nc(NC(=O)C3=COCCO3)sc2c1,9.6% (active)

row,SMILES,inhibition
1,CCOc1ccc2nc(C(=O)N3CCCC(C)C3)sc2c1 (stereo not drawn),4.1% (active)
2,Cc1cc(OCc2cc(C(=O)NCc3cc(C(C)C)no3)no2)cc(C)c1Cl,7.8% (active)
3,CNc1ccc([N+](=O)[O-])cc1C(=O)O,0.42% (inactive)
4,CCCNC(=O)C1CC(=O)N(c2ccc(OCc3ccccc3)cc2)C1 (stereo not drawn),5.35% (active)
5,COc1ccccc1C(=O)NC1CCCCN(C(C)C)C1=O (stereo not drawn),-0.1% (inactive)
6,Cc1cccc(-n2c(O)c(C=Nc3ccccc3N)c(=O)[nH]c2=O)c1,3.64% (active)
7,O=C(NN=Cc1ccco1)C(=O)Nc1ccc(Cl)c([N+](=O)[O-])c1,0.2% (inactive)
8,Cc1ccc(-c2nc3ccccc3[nH]2)cc1N,6.54% (active)
9,Cc1ccc(C(=O)N(Cc2ccccn2)CC2CCCO2)cc1 (stereo not drawn),0.03% (inactive)
10,C=CCN=C1NC(c2ccccc2)C(C(=O)OC)=C(C)N1Cc1ccc(C(F)(F)F)cc1 (stereo not drawn),-0.62% (inactive)
11,COC(=O)C[C@H]1CC[C@H]2[C@H](COc3ccc(NC(=O)C4CC4)cc3C(=O)N2C)O1,1.68% (inactive)
12,O=C(Nc1ccc([N+](=O)[O-])cc1)OCCc1ccccn1,-0.01% (inactive)
13,O=C(CCc1ccccc1)Nc1ccc(NC(=O)C2CC2)nc1,-0.05% (inactive)
14,C=C(C)C#CC(Cc1ccccc1)N(CC1CC1)/C(N)=N/C(=O)OCc1ccccc1 (stereo not drawn),-1.59% (inactive)
15,CN(C)c1ccc(NC(=O)NC2CCCCN(Cc3ccc(Cl)cc3)C2=O)cc1 (stereo not drawn),-1.13% (inactive)
16,Clc1ccc(-n2c(COc3ccccc3)nnc2SCc2nc3ccccc3[nH]2)cc1,0.06% (inactive)
17,O=C(NCC1COc2ccccc2O1)c1ccc(NC(=O)c2cc(F)ccc2F)cc1 (stereo not drawn),-1.54% (inactive)
18,COc1cc(OC)cc(-c2nc(=S)n3ccsc3n2)c1,-0.3% (inactive)
19,COCCNC(=S)N(C)[C@H]1C[C@H]2c3[nH]c4ccccc4c3CCN2C[C@H]1[C@H](C)O,1.22% (inactive)
20,O=C(Cn1cnc([N+](=O)[O-])n1)NCCc1ccccc1,-0.33% (inactive)
21,COC1=C[C@H](C(=O)NCCNC(C)=O)[C@H](C)[C@@H](c2ccccc2)CC1=O,0.48% (inactive)
